Assay outcomes (PubChem)
G9a inh: blocks human histone lysine methyltransferase G9a | 350,000 compounds, 8.8% hits | Q96KQ7 | Potency, µM (series often up to 102 µM), inactives show top-dose activity, negative = inhibition, most hits filed as inhibitors | G9a H3K9 monomethylation, AlphaScreen, 2 h; also: % is scaled to controls: 0 for no effect and ±100 for the full control effect; nearly all actives have a fitted effect of over 75% in size
Target sequence (Q96KQ7 913-1193 limits assumed): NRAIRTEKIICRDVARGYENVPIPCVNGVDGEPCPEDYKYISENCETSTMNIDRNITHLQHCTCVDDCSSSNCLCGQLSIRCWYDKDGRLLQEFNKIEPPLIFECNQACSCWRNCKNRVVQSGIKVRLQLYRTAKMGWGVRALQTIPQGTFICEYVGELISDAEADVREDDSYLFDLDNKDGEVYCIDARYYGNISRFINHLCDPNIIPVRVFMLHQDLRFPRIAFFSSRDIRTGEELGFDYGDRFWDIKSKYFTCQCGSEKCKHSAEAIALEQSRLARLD
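G9a (20 nM) preincubated 15 min RT with compounds, then 500 nM biotinylated H3K9 peptide and 20 uM SAM added; 2 h RT reaction. Monomethyl-H3K9 product detected by AlphaScreen with anti-H3K9me1 antibody, streptavidin donor and anti-rabbit IgG acceptor beads.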
JMJD2A Tudor: blocks the human JMJD2A Tudor domain | O75164 | 390,000 compounds, 4.4% hits | Potency, µM (titrated, usually from 114 µM), without a hit: at the highest dose activity change, negative = inhibition, actives largely listed as inhibitors | AlphaScreen JMJD2A-Tudor / H3K4me3 peptide binding; also: % is scaled to controls: 0 for no effect and ±100 for the full control effect; nearly all actives have a fitted effect of over 50% in size
Sfp inh: inhibitors of Bacillus subtilis Sfp phosphopantetheinyl transferase; Biochemical Sfp PPTase activity, qHTS; Potency, µM, for inactives: largest response in the series, negative = inhibition, usual class: inhibitors; AID 1490; 310,000 compounds, 3.5% hits; Q9F4F7;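 also: the enzyme is Sfp with the accession as filed and its product quenches rhodamine fluorescence; 0% = enzyme reaction without inhibitor and -100% = no enzyme wells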
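Buffer: 50 mM Hepes-Na pH 7.6, 10 mM MgCl2, 0.01% Nonidet P-40, 0.01% BSA. Enzyme 15 nM, pre-exposed to compound 15 min; substrates then added and fluorescence change tracked over 30 min.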
HP1b chromo inh: HP1-beta chromodomain-methylated histone interaction inhibition. P83916. AlphaScreen HP1-beta / biotin-H3K9me3 peptide binding. Potency, µM (highest dose often 114 µM), inactives show top-dose activity change, negative = inhibition, usual class: inhibitors. 390,000 compounds, 0.56% hits; also: nearly all actives have a fitted effect of over 70% in size
Target sequence (P83916 whole entry, looked up): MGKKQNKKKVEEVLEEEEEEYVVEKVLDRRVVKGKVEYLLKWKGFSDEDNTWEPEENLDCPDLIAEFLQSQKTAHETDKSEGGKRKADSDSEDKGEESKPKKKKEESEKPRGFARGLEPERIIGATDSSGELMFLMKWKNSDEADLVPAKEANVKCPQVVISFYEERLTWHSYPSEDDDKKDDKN
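AlphaScreen: HP1-beta (50 nM) preformed 30 min with biotin-H3(1-18)K9me3 peptide (50 nM) in PBS pH 7.4, 0.01% Tween-20. Compound added for 30 min at RT, then streptavidin donor/nickel chelate acceptor beads (10 ug/mL) for 30 min.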
BAZ2B inh: blocks human BAZ2B; Q9UIF8; AlphaScreen BAZ2B-H3K14Ac peptide displacement; Potency, µM (highest dose often 114 µM), for inactives: top-dose activity change, negative = inhibition, usual class: inhibitors; 360,000 compounds, 4.4% hits; AID 504333; also: % is scaled to controls: 0 for no effect and ±100 for the full control effect; nearly all actives have a fitted effect of over 60% in size
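Protein-peptide AlphaScreen: BAZ2B 50 nM, b-H3K14Ac 50 nM, 1x PBS pH 7.4 + 0.01% Tween-20. Preincubation 30 min RT; cpd 30 min RT (top 110 uM); beads 20 min RT, light-protected.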
An asterisk follows results filed as active; u = inconclusive; x = no result given; [ ] = dose if it differs, or a comment. Most compounds without a hit are left out; they make up all but 12% or so of the library. Calls follow the shape of the dose curve; as a rule, active = well fitted curve in the direction sought with a large enough effect; inconclusive = small, poorly fitted or top-dose-only effect, or another doubt; inactive = no such curve, though single readings can be large; an effect the other way counts as inactive or inconclusive. Potency is read from the fitted curve at half-maximal effect.

SMILES	G9a inh	JMJD2A Tudor	Sfp inh	HP1b chromo inh	BAZ2B inh
Cn1c(=O)c2c(nc(CN3CCN(C(=O)c4ccco4)CC3)n2Cc2ccc(Cl)cc2)n(C)c1=O	50µM*	7%	2%	27%	u
Cc1cc(C)c2sc(N(CCCN(C)C)C(=O)CN3C(=O)c4ccccc4C3=O)nc2c1	50µM*	-14%[11.4 µM]	-13%	63%	u
O=C(CS(=O)(=O)c1ccccc1)Nc1ncc([N+](=O)[O-])s1	u	-4%	20%	11%	-14%
Cc1ccc(NC(=O)CSc2nccn2Cc2ccco2)cc1Cl	-31%[59 µM]	u	x	0%[57 µM]	u
CCC(C)(C)n1nnnc1C(c1ccc2ncccc2c1)N1CCN(c2nc3ccccc3s2)CC1 (configuration not stated)	u	-36%	-14%	2%	-10%
CC(C)c1ccc(O)c(NC(=O)c2cncc(Br)c2)c1	40µM*	-25%	5%	35%	12%
CCCCSc1nc(C(=O)O)cc(=O)[nH]1	40µM*	40µM*	u	40%	-2%
CCN1CCN(c2ccc([N+](=O)[O-])c(Sc3nc4ccccc4[nH]3)c2)CC1	32µM*	-34%	0%	u	-27%
COc1ccccc1NC(=O)C1=C(C)NC(=O)NC1c1ccc(C)cc1 (configuration not stated)	-8%	-17%	10%	36%	10%
CC1(C)N=C(Nc2nc3ccccc3o2)NC2=C1C(=O)CCC2	x	-30%	x	x	x
CCOc1ccccc1C(=O)Nc1cc(-c2ccc(C)cc2)no1	-7%[59 µM]	-11%	x	41%	-9%
CCOc1ccccc1/C=C(/NC(=O)c1ccccc1)C(=O)NC(C)c1ccccc1 (configuration not stated)	u	-21%	9%	22%	-1%
COc1ccc(S(=O)(=O)N2N=C(c3ccc(NS(C)(=O)=O)cc3)CC2c2ccco2)cc1 (configuration not stated)	u	-31%	56µM*	16%	x
CN1CCN(C(=O)c2ccc(CS(=O)Cc3ccc(Cl)cc3)o2)CC1 (configuration not stated)	-8%	-8%	12%	24%	0%
COC(=O)c1cc2c(C)c(C)c3ccccn3c-2c1C(=O)OC	7%[12.7 µM]	-19%	-6%	13%	3%
O=S(=O)(c1ccccc1)c1nc(-c2ccc(Cl)cc2Cl)oc1N1CCCCCC1	u	u	x	-22%	u
Clc1ccc(-c2nnc(CSc3nnc(-c4cccs4)o3)o2)cc1	-34%[59 µM]	4%	7%	31%	-1%
CN(C)CCCN1C(=O)C(=O)/C(=C(/O)c2ccc3c(c2)OCCO3)C1c1ccco1 (configuration not stated)	-1%	x	8%	x	2%
O=C(O)[C@@H](O)[C@@H](O)[C@@H](O[C@H]1O[C@@H](CO)[C@@H](O)[C@@H](O)[C@@H]1O)[C@@H](O)CO	21%[21.5 µM]	x	24%	x	x
CC1(c2ccc(Cl)cc2)NC(=S)N2C1NC(=S)N2c1ccccc1 (configuration not stated)	-113%[59 µM]	-30%	-10%	27%	50µM*
COc1ccc(N2CCN(C(=O)c3cc(-c4cc(OC)ccc4OC)nc4ccccc34)CC2)cc1	25µM*	35µM*	-1%	u	11µM*
CCC/C=C(\CCC)C(NS(=O)(=O)c1cccc2cccnc12)c1ccc(-c2ccccc2)cc1 (configuration not stated)	x	x	15%	x	x
Cc1cc(Cl)ccc1NC(=O)Cn1nc(C)c2c(C)n(-c3ccccc3)nc2c1=O	-42%[59 µM]	-34%	x	8%	56µM*
CCOc1ccc(-n2c(-c3ccc(OC)cc3)cc3c2CC(C)(C)CC3=O)cc1	14µM*	16µM*	x	-24%	13µM*
Cc1ccc(-n2nc3c(N4CCC(C(=O)NCCc5cccs5)CC4)nnc(C)c3c2C)cc1	2%[0.0925 µM]	-13%	1%	21%	-1%
SMILES	G9a inh	JMJD2A Tudor	Sfp inh	HP1b chromo inh	BAZ2B inh
CCCCNC(=O)CCC1N=C2c3ccccc3N=C(SCC(=O)NCCc3ccc(OC)c(OC)c3)N2C1=O (configuration not stated)	5%[59 µM]	-27%	x	-7%	-3%
O=C(COC(=O)c1nc(Cl)ccc1Cl)NC1CCCCC1	u	-19%	x	20%	7%
COc1ccc(OCCNC2CCCC2)cc1	10µM*	79µM*	2%	15%	u
COCCN1CCC(CNCc2cn[nH]c2-c2ccc(C)c(C)c2)C1 (configuration not stated)	-20%	-15%	8%	32%	-2%
CCC(C)c1ccc(O)c(NC(=O)c2cccnc2)c1 (configuration not stated)	50µM*	-5%	3%	53%	-2%
Cc1cc(N2CCN(C)CC2)nc2ccc(NC(=S)N3CCN(c4ccc(Cl)cc4)CC3)cc12	40µM*	-30%	45µM*	-18%	-29%
O=C1/C(=C\c2ccc(Br)o2)SC(=Nc2ccccc2)N1c1ccccc1	40µM*	25µM*	-16%	-32%	8.9µM*
O=C(NC1C(=O)NNC1c1ccccc1)c1ccc(F)cc1 (configuration not stated)	-19%[59 µM]	-12%	4%	38%	5%
O=C(N/N=C/c1c[nH]c2ccccc12)C1COc2ccccc2O1 (configuration not stated)	7%[59 µM]	-11%	9%	5%	-36%
COc1ccc2oc(C(=O)NCc3cc(OC)c(OC)cc3OC)c(C)c2c1	u	35µM*	-8%	u	u
CSc1ccccc1C(=O)NC1CCCN(Cc2ccccc2F)C1 (configuration not stated)	10µM*	-11%	1%	51%	-4%
COc1ccc(C2/C=C\CN(CC3CC3)C(Cc3ccccc3)C(=O)N2Cc2ccc(F)cc2)cc1 (configuration not stated)	x	-23%	3%	28%	x
O=C(O)CCCCCn1c(SCC(=O)c2ccc(O)c(O)c2)nc2ccsc2c1=O	79µM*	u	-13%	-2%	u
O=S(=O)(c1ccc(-c2n[nH]c(=S)o2)cc1)N1CCCC1	35µM*	-11%	-20%	3%	-15%
